# Measured values: PubChem BioAssay (NCATS)
# Results filed as inconclusive are left out. A call without a number means that no potency is given here. Active and inactive are the calls of the source. Calls follow the shape of the full dose curve.
# Target: Nucleoprotein (Lymphocytic choriomeningitis virus (strain Armstrong)) (UniProt P09992)
# Test: qHTS for Inhibitors of the Functional Ribonucleoprotein Complex (vRNP) of Lymphocytic Choriomeningitis Arenaviruses (LCMV): LCMV Primary Screen - GLuc reporter signal (AID 1347086); also: nearly all actives have a fitted effect of over 70% in size
# Conditions: LCMV minigenome vRNP cell assay, Gaussia luciferase reporter; series mostly up to 57.5 µM
# Nucleoprotein (Lymphocytic choriomeningitis virus (strain Armstrong)), sequence (P09992 whole entry, looked up): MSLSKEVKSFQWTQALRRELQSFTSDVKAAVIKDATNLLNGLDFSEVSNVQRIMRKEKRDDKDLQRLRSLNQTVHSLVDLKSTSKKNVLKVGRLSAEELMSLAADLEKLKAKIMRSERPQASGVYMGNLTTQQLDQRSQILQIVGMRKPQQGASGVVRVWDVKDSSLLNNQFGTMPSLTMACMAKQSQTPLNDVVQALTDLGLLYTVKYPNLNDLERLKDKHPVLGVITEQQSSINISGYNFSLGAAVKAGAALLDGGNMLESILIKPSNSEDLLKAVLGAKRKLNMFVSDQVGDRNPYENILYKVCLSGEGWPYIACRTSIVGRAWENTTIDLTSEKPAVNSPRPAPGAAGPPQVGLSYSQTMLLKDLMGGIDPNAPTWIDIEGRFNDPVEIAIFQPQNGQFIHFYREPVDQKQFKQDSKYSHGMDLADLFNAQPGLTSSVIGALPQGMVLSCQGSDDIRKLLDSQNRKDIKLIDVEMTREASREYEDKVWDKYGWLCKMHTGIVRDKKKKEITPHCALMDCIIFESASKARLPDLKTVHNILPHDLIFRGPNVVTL
row,SMILES,Potency
1,COCCOC(=O)C1=C(C)NC(C)=C(C(=O)OC(C)C)C1c1cccc([N+](=O)[O-])c1 (centres undefined),inactive
2,CC(C)(C)CC(C)(C)c1ccc(O)c(-n2nc3ccccc3n2)c1,inactive
3,C[C@H]1C[C@H](O)c2ccsc2S1(=O)=O,inactive
4,CCN1CCC[C@H]1CNC(=O)c1c(O)c(Cl)cc(Cl)c1OC,inactive
5,O=C(O)CN(CCN(CC(=O)O)CC(=O)O)CCN(CC(=O)O)CC(=O)O,inactive
6,O=C1OC2(c3ccccc31)c1cc(Br)c(O)c(Br)c1Oc1c2cc(Br)c(O)c1Br,inactive
7,CC(=O)OC(C)OC(=O)C(C)c1ccc(-c2ccccc2)c(F)c1 (centres undefined),inactive
8,CC1CC(OC(=O)c2ccccc2O)CC(C)(C)C1 (centres undefined),inactive
9,CC(=O)OCC(COC(C)=O)OC(C)=O,inactive
10,CN1C(CSCC(F)(F)F)Nc2cc(Cl)c(S(N)(=O)=O)cc2S1(=O)=O (centres undefined),inactive
11,O=C(CCBr)N1CCN(C(=O)CCBr)CC1,inactive
12,CCN1CCCC1CNC(=O)c1cc(S(=O)(=O)CC)c(N)cc1OC (centres undefined),inactive
13,O=c1[nH]cnc2[nH]ncc12,inactive
14,NC1CCN(c2nc3c(cc2F)c(=O)c(C(=O)O)cn3-c2ccc(F)cc2F)C1 (centres undefined),inactive
15,COc1cc(C(=O)OC(COCCC(C)C)CN2CCOCC2)cc(OC)c1OC (centres undefined),inactive
16,O=C(O)Cn1cnnn1,inactive
17,COC(=O)CCCCC(CCSS/C(CCO)=C(\C)N(C=O)Cc1cnc(C)nc1N)SC(C)=O (centres undefined),inactive
18,O=[N+]([O-])c1cncn1CCN1CCOCC1,inactive
19,CCCCC(CC)CNC(=O)CC(C)OC(=O)CCC(=O)O (centres undefined),inactive
20,O=C(O)[C@H](O)c1ccccc1,inactive

row,SMILES,Potency
1,CC(=O)[C@H]1CC[C@H]2[C@@H]3C=CC4=CC(=O)CC[C@@]4(C)[C@@H]3CC[C@]12C,inactive
2,CCn1nc(C(=O)O)c(=O)c2cc3c(cc21)OCO3,inactive
3,O=C(O)c1ccccc1Nc1cccc(C(F)(F)F)c1,inactive
4,N#Cc1ccc(C(c2ccc(C#N)cc2)n2cncn2)cc1,inactive
5,CCOC(=O)C(O)c1ccccc1 (centres undefined),inactive
6,O=C(N/N=C/c1ccccc1O)c1ccncc1,inactive
7,Cc1cnc(NC(=O)C2=C(O)c3ccccc3S(=O)(=O)N2C)s1,inactive
8,CCN1CCC[C@H]1CNC(=O)c1cc(S(N)(=O)=O)ccc1OC,inactive
9,COC(=O)C1=C(C)NC(C)=C(C(=O)OCCc2ccc(N3CCN(C(c4ccccc4)c4ccccc4)CC3)cc2)C1c1cccc([N+](=O)[O-])c1 (centres undefined),inactive
10,N#CC1(c2ccc(F)cc2)CCC(=O)CC1,inactive
11,NCCCNCCSP(=O)(O)O,inactive
12,O=C(O)c1[nH]n(-c2ccc(S(=O)(=O)O)cc2)c(=O)c1N=Nc1ccc(S(=O)(=O)O)cc1,inactive
13,COc1ccc2c(c1)c(CC(=O)OC/C=C(\C)CC/C=C(\C)CCC=C(C)C)c(C)n2C(=O)c1ccc(Cl)cc1,inactive
14,Oc1ccc(OCc2ccccc2)cc1,inactive
15,Cc1coc2ccccc2c1=O,inactive
16,O=C(OCc1ccccc1)c1ccccc1,inactive
17,CN1C(C(=O)Nc2ccccn2)=C(O)c2ccccc2S1(=O)=O,inactive
18,CCCCCCCCCCCCSCCOCCO,inactive
19,Nc1ccc(O)cc1,inactive
